Measured values: PubChem BioAssay AID504375 (National Center for Advancing Translational Sciences (NCATS), 2011)
Among all 1,600 compounds or so, about 25 (2%) were called active. Another 7% or so got no clear call; they are omitted. Shown is part of a subset that was picked to be rich in actives. A number with no mark means an inactive call. Calls come from the whole dose curve; as a rule, active = well fitted inhibition curve with a large enough effect; inconclusive = small, poorly fitted or top-dose-only effect, or effect the other way; inactive = no such curve, though single readings can be large or run the other way.

The compounds below were run against Runt-related transcription factor 1 (Homo sapiens) + Core-binding factor subunit beta (Homo sapiens) (UniProt Q01196+Q13951) (assay: qHTS Assay for Compounds Blocking the Interaction Between CBF-beta and RUNX1 for the Treatment of Acute Myeloid Leukemia: Hit Validation with Orthogonal Assay). Conditions: CBFbeta-RUNX1 binding orthogonal assay, biochemical; series mostly up to 41 µM; activity change, negative = inhibition: at the top concentration.
Runt-related transcription factor 1 (Homo sapiens) + Core-binding factor subunit beta (Homo sapiens), sequence (Q01196 whole entry, looked up): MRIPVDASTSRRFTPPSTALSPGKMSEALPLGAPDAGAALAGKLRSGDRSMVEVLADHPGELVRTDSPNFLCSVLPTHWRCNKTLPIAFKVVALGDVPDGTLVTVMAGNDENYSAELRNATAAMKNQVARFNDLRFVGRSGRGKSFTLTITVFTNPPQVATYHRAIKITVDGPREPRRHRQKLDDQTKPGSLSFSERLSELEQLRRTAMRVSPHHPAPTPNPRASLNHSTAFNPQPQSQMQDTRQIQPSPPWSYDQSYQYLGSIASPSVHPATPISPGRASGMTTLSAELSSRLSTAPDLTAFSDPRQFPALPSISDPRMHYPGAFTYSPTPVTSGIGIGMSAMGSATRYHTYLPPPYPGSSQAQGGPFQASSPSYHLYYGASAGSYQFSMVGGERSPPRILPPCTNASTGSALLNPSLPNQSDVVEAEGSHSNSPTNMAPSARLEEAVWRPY
Runt-related transcription factor 1 (Homo sapiens) + Core-binding factor subunit beta (Homo sapiens), sequence (Q13951 whole entry, looked up): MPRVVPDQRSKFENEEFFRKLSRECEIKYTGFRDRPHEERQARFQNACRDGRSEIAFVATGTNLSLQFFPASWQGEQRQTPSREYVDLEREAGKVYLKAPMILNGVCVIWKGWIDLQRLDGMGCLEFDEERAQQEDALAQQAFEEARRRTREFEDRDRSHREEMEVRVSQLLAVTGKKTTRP
Source text: NIH Chemical Genomics Center [NCGC]
NIH Molecular Libraries Probe Production centers Network [MLPCN]
Assay Submitter (PI): Paul Liu
Core Binding Factor (CBF) abnormalities are associated with 20-25% of all acute myeloid leukemias (AML), of which 5-10% are further sub classified as acute myelomonocytic leukemia with eosinophilia, also known as M4Eo in the FAB classification scheme. This subtype of leukemia is usually associated with chromosome 16 inversion (p13:q22). Chromosome 16 inversion results in formation of the fusion oncogene CBFB-MYH11, which encodes the fusion protein CBF-beta-SMMHC.
It has been hypothesized that the interference of CBF-beta and RUNX1 binding could have therapeutic implications for patients with CBF mediated leukemias. We developed a CBF-beta and RUNX1 binding assay in AlphaScreenTM format and optimized it for high throughput screening to search for inhibitors. The goal of this project is to screen MLPCN's compound collection (MLSMR) for identifying the inhibitors of the interaction between CBF-beta and RUNX1 proteins as research probes. If these probes work well in the animal models, the ultimate goal of this project is to development a new drug treatment for this disease.
This assay can not be used to assess how apparent inhibitors interfere with protein binding, and whether inhibitors specifically bind to either protein. Disruption of this protein-protein interaction, through any mechanism, is the intended target activity.
The present data set was run to confirm the activity of hits from the primary screen using an orthogonal assay technology for measuring protein-protein interaction disruption.
A TR-FRET (time resolved fluorescence resonance energy transfer) assay was performed using the same assay buffer, protein concentrations and incubation times as described previously in the AlphaScreen assay, except that terbium (Tb+) labeled anti-his-antibody and XL665 linked streptavidin were used to capture the binding signal. The Tb+ labeled anti-his-antibody captures His(6)-CBF and XL665 linked streptavidin binds to biotin-RUNX1. The binding of RUNX1 to CBFbrings Tb+ and XL665 to proximity resulting in a TR-FRET signal. Briefly, in a white 384-well plate, 10 µl/well of mixture of biotin-RUNX1 and His(6)-CBFwere incubated with 10 µl/well buffer (positive control) or 10 µl/well compounds (negative control) for 20 min followed by an addition of 10 µl/well of Tb+ labeled anti-his(6)-antibody and XL665 linked streptavidin. After 90 min of incubation in the dark, the assay plate was measured in the Envision plate reader using TR-FRET detection mode. For the 1536-well plate format, 3 µl/well mixture of biotin-RUNX1 and His(6)-CBF (30 nM per protein) was incubated with 23 nl/well compound (dissolved in 100% DMSO) or the equivalent DMSO concentration (positive control) for 30 min followed by the addition of 1 µl/well of 0.44 ng Tb+ labeled anti-his(6)-antibody and 5 nM streptavodin-XL665. After 90 min of incubation, the assay plate was measured in the Envision plate reader.
The TR-FRET assay for detecting interaction between HIV-I Tat and […] was similarly performed with the recombinant full-length HIV-I Tat CLADE B and HIV-I Tat Biotin conjugated proteins supplied by Diatheva (Fano, Italy). Briefly, the His-CBF and Biotin-RUNX1 complex at a working concentration of 83.3 nM per protein were pre-incubated in assay buffer for 10 minutes on ice. Then HIV-I Tat or unlabeled CBF were added to reach final concentrations (Supplementary Figure 4b) and incubated for 5 minutes. Finally anti-His antibody and streptavidin-XL665 at a final concentration of 2.2 ng and 5 nM, respectively, were added to the plate, which was incubated for 1 hr prior to reading on the PerkinElmer Envision plate reader.
Keywords: MLSMR, MLPCN, NIH Roadmap, qHTS, NCGC, Core binding factor, CBF, CBF-beta, Acute myeloid leukemia
% is set by controls: 0 for no effect and ±100 for the full control effect; potency is the fitted concentration of half-maximal effect.

Compound | activity change, negative = inhibition | Potency
COc1c(/C=N/NC(=O)c2ccncc2)c(CCN(C)C(C)=O)cc2c1OCO2 | -7.29% | 
O=[N+]([O-])c1ccc(-c2cn3c(n2)CCC3)cc1 | 27.4% | 
CC(=O)c1sccc1NC(=O)c1ccccc1C(=O)O | 3.8% | 
O=C(O)C1Nc2c(O)cccc2C2C=CCC12 (stereo not drawn) |  | 3.55 µM (active)
O=C(O)CC(CCc1ccccc1)OC1OC(CO)C(O)C(O)C1O (stereo not drawn) | -29.1% | 
CC(=O)Nc1cccc(OCCCNC(=O)c2cccc3ccccc23)c1 | 6.23% | 
Cn1c(SCC(=O)NC(=O)Nc2ccccc2)nnc1-c1ccncc1 | -1.38% | 
CN(C)c1cc(-c2ccc(Cl)cc2Cl)oc(=O)c1Cl | 32.5% | 
O=C(CCl)NC1(C(F)(F)F)C(=O)Nc2c1c(=O)[nH]c(=O)n2-c1ccccc1 (stereo not drawn) | -7.72% | 
Cn1cccc1/C=C1\SC(=S)N(NC(=O)c2ccc(F)cc2)C1=O | 33.1% | 
COc1ccc2[nH]c(C(=O)N3CCCN(Cc4ccc(F)cc4)CC3)cc2c1 | 13.2% | 
O=C(O)C1=CC(=C(c2ccc(O)c(C(=O)O)c2)c2ccc(O)c(C(=O)O)c2)C=CC1=O |  | 7.94 µM (active)
c1ccc(C2=Nn3c(Cn4nnc5ccccc54)nnc3SC2)cc1 | -10.8% | 
Cn1ncc2c(c(SCc3ccc(Cl)cc3Cl)nn2C)c1=O | 16.1% | 
Cc1c(-c2ccccc2)[n+](=O)c(-c2ccc(Br)cc2)c(C)n1[O-] | 26.5% | 
Cn1ncc(Br)c1N1C(=O)CCC1=O | 1.93% | 
O=C(O)C[C@@H]1C(=O)O[C@@H]2C(COC(=O)c3cc(O)c(O)c(O)c3)O[C@@H](OC(=O)c3cc(O)c(O)c(O)c3)[C@@H](OC(=O)c3cc(O)c(O)c4c3[C@H]1[C@H](O)C(=O)O4)[C@H]2OC(=O)c1cc(O)c(O)c(O)c1 (stereo partly drawn) |  | 0.0891 µM (active)
Cc1nc2ccccc2nc1N1CCCC1 | 17.1% | 
COc1ccc(C(=O)NC(=S)Nc2ccc(CN3CCOCC3)cc2)cc1 | -9.35% | 
Cc1ccc(N/N=C(\C#N)C(=N)N2CCCCC2)cc1 | 59.2% | 
COc1ccccc1C1CCN(C(=O)c2ccco2)CC1 | 13.8% | 
Fc1ccc(C(CCNCc2cccs2)c2ccco2)cc1 (stereo not drawn) | 10.9% | 
O=[N+]([O-])c1cccnc1Oc1ccc(F)cc1 | 22.6% | 
C/C(=N\Nc1cccc(Cl)c1)C1(C)N(O)C(C)(C)C(c2ccco2)=[N+]1[O-] (stereo not drawn) | 18.1% | 
O=C1COc2cccnc2N1 | -2.97% | 

Compound | activity change, negative = inhibition | Potency
O=C(Oc1c(-c2ccccc2)c(=O)n2c3c(cccc13)CC2)c1ccccc1 | -10% | 
Cc1nc(SCc2cccc(F)c2)c2oc3ccccc3c2n1 | -3.14% | 
COc1ccccc1C1CCN(C(=O)c2cccs2)CC1 | 1.7% | 
CC(C)Cn1nc(NC(=O)c2cccs2)c2cc3ccccc3nc21 | 20.5% | 
O=C(CSc1nc2ccccc2n1Cc1ccccc1Cl)N/N=C/c1ccccc1C(=O)O | -14.6% | 
CCc1nc2ccccc2nc1N1CCN(S(=O)(=O)c2ccc(Cl)cc2)CC1 | 0.844% | 
CC(C)N(Cc1ccccc1)C(=O)c1ccc2nsnc2c1 | 18% | 
O=C1NCCc2c1[nH]c1ccccc21 | -12% | 
Brc1ccc(C2=Nn3c(Cn4nnc5ccccc54)nnc3SC2)cc1 | -8.99% | 
CC(=O)c1ccc(S(=O)(=O)N2Cc3ccccc3CC2C(=O)O)cc1 (stereo not drawn) | -4.12% | 
Cc1cc(O)c(C=O)c2c1C(=O)Oc1c(COC(=O)/C=C/C(=O)O)c(O)c(C(=O)O)c(C)c1O2 |  | 28.2 µM (active)
CCN(CC)c1ncc(C#N)c(N)n1 | -7.89% | 
COc1cccc(/C=N/NC(=O)c2cnccn2)c1OC | 12.2% | 
Cc1c2c(c(O)c3c(O)cccc13)C(=O)O[C@H]2C1C(N(C)C)C(O)=C(C(N)=O)C(=O)[C@H]1O (stereo partly drawn) |  | 2.24 µM (active)
CCOc1nsc(OCC)n1 | 8.39% | 
CCCSc1cc(Cl)nc(N)n1 | -0.0734% | 
COC(=O)c1scc(C)c1NC(=O)/C=C/C(=O)O | -12.4% | 
COc1cc(/C=C/c2nc3ccc([N+](=O)[O-])cc3s2)ccc1OCC(=O)O | 18.5% | 
CCOC(=O)c1cn2nc(Oc3ccc(C(=O)OC)cc3)ccc2n1 | -15.3% | 
Cn1nc2c3ccccc3n(Cc3ccc(F)cc3)c2nc1=S | 12% | 
O=C(O)C1Nc2c(O)cc(Cl)c([N+](=O)[O-])c2C2C=CCC12 (stereo not drawn) | -29.8% | 
COc1cccc2c1NC(C(=O)O)C1CC=CC21 (stereo not drawn) |  | 7.94 µM (active)
Cc1cc(NC(=O)CSc2nc3ccccc3[nH]2)n(-c2ccccc2)n1 | 1.11% | 
c1ccc(-c2nnc(-c3ccccn3)nc2NC2CCCCC2)cc1 | -3.48% [at 82.4 µM] | 
CCC(C)c1ccc(OCc2ccc(C(=O)OC)o2)cc1 (stereo not drawn) | 5.36% | 

Compound | activity change, negative = inhibition | Potency
COc1ccc(C2=NOC(CNC(=S)N3CCOCC3)C2)cc1 (stereo not drawn) | 8.59% | 
Oc1ccccc1/C=N/Nc1nn[nH]n1 | 6.96% | 
CCn1cc(C(c2ccccc2)C(C(C)=O)[N+](=O)[O-])c2ccccc21 (stereo not drawn) | 13.1% | 
COC(=O)/C(=C\Nc1ccc(Oc2ccc(F)cc2F)nc1)NC(=O)c1ccccc1 | 8.42% | 
CCNC(=S)Nc1ccc(NC(=O)c2ccccc2O)cc1 | 16.3% | 
COc1cscc1C(=O)O | 0.991% | 
COc1ccc(C(=O)CN2CCN(c3cc(C)nc4ccccc34)CC2)cc1 | -6.56% | 
CC(C)(C)C(=O)Nc1ccccc1C(=O)NCc1cccnc1 | 7.35% | 
OCCNc1nc2ccccc2nc1NCCO | 0.991% | 
O=S(=O)(c1ccc(F)cc1F)N1CCCN(c2ccc(C(F)(F)F)cn2)CC1 | 5.71% | 
CC(=O)Oc1cc2c3c(c1)/C(=C1/SC(=S)NC1=O)C(=O)N3C(C)(C)C=C2C | 14.8% | 
COc1cc(C(=O)NC(=S)Nc2ccc3c(c2)OCO3)cc(OC)c1OC | 2.92% | 
C(=C\c1nccc2c1[nH]c1ccccc12)/c1ccccc1 | 10.1% | 
c1ccc(-c2n[nH]c(-c3ccccn3)n2)nc1 | -1.29% [at 82.4 µM] | 
O=C(O)/C=C/c1cn(-c2ccccc2)nc1-c1ccc(-c2ccc([N+](=O)[O-])cc2)o1 | 17.8% | 
O=C(O)c1cc(O)c2c(c1)[C@H]([C@H]1c3cc(C(=O)O)cc(O)c3C(=O)c3c(O[C@@H]4OC(CO)C(O)C(O)C4O)cccc31)c1cccc(O[C@@H]3OC(CO)C(O)C(O)C3O)c1C2=O (stereo partly drawn) |  | 2.51 µM (active)
CCOC(=O)C1=C(C)N(CC(C)C)C(=O)/C1=C\c1cccs1 | 14.3% | 
COc1ccc(NC(=O)Nc2nc3ccccc3s2)cc1 | -7.1% | 
COc1ccccc1/C=C/C=NC1C(=O)N(c2ccccc2)[N+](C)=C1C (stereo not drawn) | -5.85% | 
Cc1cccc(C)c1NC(=S)N1CCOCC1 | 3.77% | 
Clc1ccc(C2=Nn3c(Cn4nnc5ccccc54)nnc3SC2)cc1 | 2.69% | 
O=C(O)C1CCc2sc3[nH]c(=S)n(-c4ccccc4)c(=O)c3c21 (stereo not drawn) | 12.3% | 
COc1cc(/C=N/n2nnnc2N)cc(OC)c1OC | 6.57% | 
